KCNQ2 block = inhibitors of rat KCNQ2 potassium channel; O88943; CHO-K1 KCNQ2, FluxOR thallium flux, 20 min; active compounds read low; B-score at 10 µM; hit rate 1.1% among 310,000; AID 2156;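 active = fluorescence ratio B-score at most minus 3 library SDs, with starting brightness B-score within 2 library SDs, cut at about -5.5 in these data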
KCNQ2 enhance = enhances the rat KCNQ2 potassium channel; CHO-K1 KCNQ2, FluxOR thallium flux fluorescence; active compounds read high; hit rate 0.54% among 310,000; B-score at 10 µM;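 active = fluorescence ratio B-score at least 3 SD of library B-scores, with initial fluorescence B-score within 3 of them, cut at about 5.3 in these data; same plate scores as AID 2156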;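 note: B-score of peak minus minimum over baseline fluorescence ratio after K+ and Tl+ stimulus; positive B-score means potentiation of KCNQ2 with more thallium influx and brighter signal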
Kir21 conf inh = confirmation of mouse Kir2.1 potassium channel inhibitors; shares compounds with KCNQ2 enhance; Kir2.1-expressing cells, FluxOR thallium flux fluorescence; active compounds read low; Tl flux remaining, % of negative control (active compounds read low), % at 10 µM; hit rate 41% among 2,300;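 active = Primary-screen hit whose thallium flux fell at least 3 control SD below untreated wells in both duplicates, with normal baseline fluorescence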;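 note: 0% = blank wells without stimulus and 100% = stimulated no-compound controls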
HEK293 ctr = parental HEK293 activity in Kir2.1 inhibitor counter-screen. AID 2105. FluxOR signal as % of negative control (100 = no effect), % at 10 µM. hit rate 19% among 2,300. shares compounds with KCNQ2 enhance. parental HEK293 cells, FluxOR thallium flux fluorescence; 0% = unstimulated blank wells;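 active = dye signal at least 3 control SD above or below untreated wells in both duplicates, raw fluorescence within 3, either direction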;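 note: percent is based on the flux ratio of peak minus minimum fluorescence over baseline F0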
CHO-K1 ctr = parental CHO-K1 activity in KCNQ2 potentiator counter-screen; shares compounds with KCNQ2 enhance; parental CHO-K1 cells, FluxOR thallium flux fluorescence; zero = vehicle mean+3SD, 100% = vehicle-minus-blank window; activity increase over 3SD of controls, % at 10 µM; hit rate 43% among 1,200; AID 2282;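 active = signal rise of at least 3 SD above the untreated control mean, in both duplicate wells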;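 note: counter screen of KCNQ2 potentiator hits so any rise reflects channel-independent effects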
KCNQ1 pot spec = selectivity of KCNQ2 potentiators: effect on human KCNQ1; shares compounds with KCNQ2 enhance; activation over 3SD threshold, % at 10 µM; hit rate 28% among 1,200; CHO KCNQ1 stable, FluxOR thallium flux fluorescence; beyond 3SD, as % of vehicle-control signal;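 active = fluorescence ratio rise of at least 3 SD of vehicle wells above their mean, in both replicate wells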;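 note: 0% = vehicle mean plus 3 SD and 100% = vehicle minus unstimulated blank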
Target sequence (P51787 whole entry, looked up): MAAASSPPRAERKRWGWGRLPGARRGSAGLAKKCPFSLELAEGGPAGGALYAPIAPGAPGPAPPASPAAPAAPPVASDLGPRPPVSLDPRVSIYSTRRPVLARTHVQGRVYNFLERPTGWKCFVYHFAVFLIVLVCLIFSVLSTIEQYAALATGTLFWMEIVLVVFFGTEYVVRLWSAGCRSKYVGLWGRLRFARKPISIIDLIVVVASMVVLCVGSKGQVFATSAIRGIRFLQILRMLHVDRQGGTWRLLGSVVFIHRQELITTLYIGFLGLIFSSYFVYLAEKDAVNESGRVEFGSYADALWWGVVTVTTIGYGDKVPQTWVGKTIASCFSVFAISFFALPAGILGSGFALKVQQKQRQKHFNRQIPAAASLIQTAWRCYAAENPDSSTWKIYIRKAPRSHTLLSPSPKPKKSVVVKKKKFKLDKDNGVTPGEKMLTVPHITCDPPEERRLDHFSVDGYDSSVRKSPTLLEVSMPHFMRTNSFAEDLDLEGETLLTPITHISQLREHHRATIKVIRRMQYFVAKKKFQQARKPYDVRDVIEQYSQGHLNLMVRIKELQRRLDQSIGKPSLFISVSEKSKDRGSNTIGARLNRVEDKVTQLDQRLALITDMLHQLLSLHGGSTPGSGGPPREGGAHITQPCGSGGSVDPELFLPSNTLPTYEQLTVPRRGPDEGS
KCNQ2 pot conf = confirmation of rat KCNQ2 potassium channel potentiators | shares compounds with KCNQ2 enhance | CHO-KCNQ2 cells, FluxOR thallium flux fluorescence | potentiation, less the hit threshold, % at 10 µM | hit rate 68% among 1,200;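 active = fluorescence ratio rising 3 SD or more over the vehicle control mean in both replicates, plus primary screen hit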;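 note: peak minus minimum thallium fluorescence divided by baseline after K/Tl stimulus; 0% = vehicle mean plus 3 SD and 100% = vehicle minus unstimulated blank difference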
Kir2-1 sel = mouse Kir2.1 off-target activity of KCNQ2 potentiators; shares compounds with KCNQ2 enhance; HEK293 Kir2.1, FluxOR thallium flux fluorescence; activity over 3SD threshold, % at 10 µM; hit rate 2% among 1,200; AID 2345;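 active = fluorescence ratio rise of at least 3 SD above the vehicle-control mean, seen in both replicates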;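 note: 0% = vehicle mean plus 3 SD and 100% = vehicle minus no-stimulus blank window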
KCNQ2 W236L pot = KCNQ2 potentiators acting on retigabine-insensitive rat KCNQ2 W236L mutant; shares compounds with KCNQ2 enhance; CHO KCNQ2-W236L, automated patch clamp current; current increase over 3SD of negative controls (%), active compounds read high, % at 25 µM; hit rate 10% among 940; AID 2558;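 active = current increase at least 3 SD of the untreated controls above them in both duplicate recordings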
Active calls of the source: *; i = inactive; / = no result shown. Shown are actives, neighbours in structure and some others; about 1.6% of the full set was active somewhere.

SMILES | KCNQ2 block | KCNQ2 enhance | Kir21 conf inh | HEK293 ctr | others
CC(C)c1ccccc1NC1=CC(=O)CC(C)(C)C1 | i | / | / | /
COC(=O)CSc1[nH]c2ccc(F)cc2c1[N+](=O)[O-] | i | 6.4* | i | i | CHO-K1 ctr=-10;KCNQ1 pot spec=-27;KCNQ2 pot conf=29*;Kir2-1 sel=-40;KCNQ2 W236L pot=38%*
CSc1ccc2c(c1)N(CCC1CCCCN1C)c1ccccc1S2 (stereo not drawn) | -5.8* | -5.8 | 23%* | i
O=C(Cc1ccccc1)Nc1nccs1 | i | 0.41 | / | /
c1ccc(-c2ccccc2OCCCCN2CCCCCC2)cc1 | i | / | 38%* | i
Cc1ccc(/C(=N/Nc2nc3ccccc3s2)C2=C(O)c3ccccc3C2=O)cc1 | i | 0.85 | i | i
COc1ccccc1CNS(=O)(=O)N(C)C | i | 0.25 | / | /
CC1=C(C)/C(=N\OS(=O)(=O)c2ccccc2)C=CC1=O | i | 6.9* | 69%* | i | CHO-K1 ctr=17*;KCNQ1 pot spec=-17;KCNQ2 pot conf=28*;Kir2-1 sel=-64;KCNQ2 W236L pot=57%*
O=C(NC(=S)N(Cc1ccccc1)Cc1ccccc1)c1ccccc1F | i | 11* | i | 218%* | CHO-K1 ctr=110*;KCNQ1 pot spec=-1;KCNQ2 pot conf=22*;Kir2-1 sel=-40;KCNQ2 W236L pot=i
CC(C)(C)c1ccc(C(=O)Nc2nnc(C3=COCCO3)o2)cc1 | i | 3.6 | / | /
O=C(Nc1nc2ccc(Cl)cc2s1)C1CC1 | i | 0.82 | / | /
CCCc1cc(C(=O)N2CCCN(C)CC2)cs1 | i | 1.6 | / | /
COc1ccc(C(=O)NC(=S)Nc2ccccc2N2CCOCC2)cc1Br | i | / | / | /
CC(C)c1nnc(SCC(=O)NCCC2=CCCCC2)n1N | i | 5.9* | i | i | CHO-K1 ctr=-17;KCNQ1 pot spec=2.2*;KCNQ2 pot conf=24*;Kir2-1 sel=-21;KCNQ2 W236L pot=2.6%*
CC(=O)c1cccc(CN(C)CC2CCCN(CCc3ccccc3C)C2)c1 (stereo not drawn) | i | 0.27 | 51%* | i
CN(C)CC[n+]1ccc(C(=O)c2ccccc2)cc1 | i | 0.5 | / | /
CN(C)C(CNC(=O)CCc1nc2sc3c(c2c(=O)[nH]1)CCCC3)c1ccccc1 (stereo not drawn) | i | / | / | /
O=C(O)c1cnn(-c2nc(-c3ccc(Cl)c(Cl)c3)cs2)c1C(F)(F)F | i | 3.6 | i | i
O=C(COC(=O)C1CC(=O)N(Cc2ccco2)C1)c1ccc(OC(=O)c2ccccc2)cc1 (stereo not drawn) | i | 0.01 | i | i
CCc1noc(C)c1C(=O)Nc1ccc(S(=O)(=O)N2CCC(C)CC2)cc1 | i | 0.02 | / | /
Oc1c(Cl)cc(Cl)c2cccnc12 | i | 7.8* | i | 176%* | CHO-K1 ctr=-12;KCNQ1 pot spec=-15;KCNQ2 pot conf=11*;Kir2-1 sel=-12;KCNQ2 W236L pot=i
CC(=O)c1cc(F)ccc1OCC(=O)N1CCCc2ccccc21 | i | / | 54%* | i
O=C(NCc1ccc2c(c1)OCO2)Nc1cccc(Cl)c1 | i | 21* | i | i | CHO-K1 ctr=-11;KCNQ1 pot spec=-31;KCNQ2 pot conf=70*;Kir2-1 sel=-26;KCNQ2 W236L pot=i
S=C(NCc1ccc2c(c1)OCO2)NC1CCN(Cc2ccccc2)CC1 | i | 1 | 40%* | 126%*
CCOC(=O)c1cc2c(=O)c3ccccc3oc2nc1C | i | 0.29 | / | /
SMILES | KCNQ2 block | KCNQ2 enhance | Kir21 conf inh | HEK293 ctr | others
COc1ccc(-c2cc(-c3ccco3)[nH]c(=O)c2C#N)cc1OC | i | 0.09 | / | /
O=C(O)c1cc(-c2cccs2)nn1-c1cccc(Cl)c1 | i | 8.9* | i | i | CHO-K1 ctr=16*;KCNQ1 pot spec=28*;KCNQ2 pot conf=-7;Kir2-1 sel=-12;KCNQ2 W236L pot=i
O=C(NCc1ccccc1)c1onc(CS(=O)(=O)c2ccccn2)c1C(=O)NCc1ccccc1 | i | / | / | /
O=C(Nc1cccc(N=Cc2cc(Br)cc(Br)c2O)c1)c1ccco1 | i | 9.3* | i | i | CHO-K1 ctr=56*;KCNQ1 pot spec=49*;KCNQ2 pot conf=15*;Kir2-1 sel=-36;KCNQ2 W236L pot=i
C=CCn1c(SCc2c(C)noc2C)nc2sc3c(c2c1=O)CCCC3 | i | / | / | /
O=C(CCCN1CCC(C(=O)c2ccc(F)cc2)CC1)c1ccc(F)cc1 | i | / | / | /
Cn1c2ccccc2c(=O)c2cc(C#CC3(O)CCCCC3)ccc21 | i | 1.1 | / | /
Cn1c(COc2ccc(Cl)cc2Cl)nnc1SCC(=O)NCC1CCCO1 (stereo not drawn) | i | 0.67 | / | /
COc1ccc(NC(=O)NCCCN2CCC(Cc3ccccc3)CC2)cc1 | i | / | / | /
O=C(OCc1cccc([N+](=O)[O-])c1)c1ccc[nH]c1=O | i | 1.2 | / | /
O=C(CCCn1c(=S)[nH]c2cc3c(cc2c1=O)OCO3)NCc1cccc(Cl)c1 | i | / | / | /
CCOC(=O)c1c(C)c(C(=O)NCCc2ccccc2)c(C)n1C | i | / | / | /
CCOc1cc(/C=C2\C(=O)ON=C2c2ccccc2)cc(Br)c1O | i | 2 | i | 46%*
CCN(c1ccccc1)S(=O)(=O)c1cc([N+](=O)[O-])ccc1N | i | 5 | 56%* | i
Cc1ccc2c(c1)c1c3n2CCN(C(=O)CCl)C3CCC1 (stereo not drawn) | i | / | i | i
CCCOc1cccc(-c2cc(C(=O)NN)c3ccccc3n2)c1 | i | 0.73 | / | /
O=C1NC2(CCCCC2)C(=O)N1c1cccc(Cl)c1 | i | 0.91 | / | /
CCN(c1ccccc1)S(=O)(=O)c1ccc2c(c1)C(C)(C)C(=O)N2C | i | / | / | /
COc1ccc(S(=O)(=O)NCCSCc2ccco2)cc1Cl | i | 0.75 | 58%* | i
COc1ccc(NC(=O)C(=O)NNC(=O)COc2ccc(OC)cc2)cc1 | i | 1.8 | / | /
Cc1cc(OC(C)C(=O)NCc2ccncc2)c2c(C)c(C)c(=O)oc2c1 (stereo not drawn) | i | / | / | /
CCOC(=O)C(CCCOc1cccc(CC)c1)C(=O)OCC | i | / | / | /
O=C(CCC(=O)N1CCCCC1)Nc1ccc(Cl)c(Cl)c1 | i | / | / | /
CC12CCC(=O)N1C(C(=O)Nc1cc(C(F)(F)F)ccc1N1CCOCC1)CS2 (stereo not drawn) | i | / | / | /
COc1ccc(C)cc1NC(=O)CCNC(=O)c1ccco1 | i | 0.11 | / | /
CCN1C(=O)[C@H]2[C@@H](c3ccc(-c4ccc(C(C)=O)cc4)cc3)N[C@@](Cc3ccccc3)(C(=O)OC)[C@H]2C1=O | i | 0.04 | / | /

Bioassay records from PubChem.
